Laboratory results: PubChem BioAssay
Activity calls are given as the source filed them. Unless noted, how the calls were made is not given here.

Legend:
[1] = test system: Wnt5a (protein binding on small-molecule microarray); assay: small molecules binding Wnt5a protein – biophysical, small-molecule microarray, 635/667 nm fluorescence, primary screen (AID 1142); conditions: 635 nm fluorescence, higher = more signal;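 further: fluorescence read at 667 nm with signal to noise per printed feature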
[2] = ATP-based viability of Huh7 replicon cells – cell-based, CellTiter-Glo luminescence, basal, 48 h, cytotoxicity control for HCV replication inhibitor project, primary screen (AID 1143); conditions: higher = more signal, called active from +8 up or from −8 down;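 further: Huh7 hepatoma cells carrying a hepatitis C replication reporter with no stimulus; test concentration not given here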
[3] = Pseudomonas biofilm growth suppression – PAO1 strain, BacTiter-Glo luminescence, LB-PBS, primary screen (AID 1144); conditions: P. aeruginosa PAO1 biofilm, 12 h, higher = more signal
[4] = basal CRE-LacZ reporter activity in PC12 – cell-based, unstimulated, primary screen (AID 1145); conditions: no forskolin, luminescence, 4.5 h, higher = more signal, called active from +8 up or from −8 down
[5] = forskolin-driven CRE-LacZ activity in PC12 – cell-based, CRE-LacZ reporter, forskolin-stimulated, primary screen (AID 1146); conditions: luminescence, 4.5 h, higher = more signal, called active from +8 up or from −8 down;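 further: PC12 cells with 6xCRE LacZ reporter stimulated by forskolin 10 µM; beta-galactosidase reporter signal reflecting CREB driven transcription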
[6] = biological target: Streptavidin (Streptomyces avidinii) (UniProt P22629); assay: compounds binding control protein streptavidin – biophysical, small-molecule microarray, 635/667 nm fluorescence, artefact control for SMM compound annotation, primary screen (AID 1147); conditions: higher = more signal;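 further: signal reflects streptavidin binding to arrayed compounds as a control protein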
[7] = probe aInhba binding on compound microarray – biochemical, small-molecule microarray, 635/667 nm fluorescence, primary screen (AID 1148); conditions: higher = more signal;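 further: score merges 667nm spot fluorescence with signal-to-noise for antibody binding to printed compounds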
Torsin-1A (Homo sapiens) [8] = biological target: Torsin-1A (Homo sapiens) (UniProt O14656); assay: TOR1A wild-type binding on microarray – cell lysate, small-molecule microarray, lysate, 635/667 nm, primary screen (AID 1149); conditions: COS7 hTOR1A-WT lysate, 635 nm fluorescence, higher = more signal
Torsin-1A (Homo sapiens) [9] = biological target: Torsin-1A (Homo sapiens) (UniProt O14656); assay: torsin A mutant lysate binding on microarrays – cell lysate, small-molecule microarray, COS7 lysate, 635/667 nm fluorescence, primary screen (AID 1150); conditions: COS7 hTOR1A mutant lysate, 635 nm fluorescence, higher = more signal;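 further: score pools 667 nm emission and signal to noise measuring lysate protein binding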
[10] = test system: Sonic hedgehog protein (Shh); assay: Sonic hedgehog microarray binding compounds – biochemical, small-molecule microarray, 635/667 nm fluorescence, primary screen (AID 1151); conditions: 635 nm fluorescence, higher = more signal;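 further: Shh protein binding to compounds spotted on small-molecule microarray slides; score combines spot fluorescence intensity with signal-to-noise across triplicate slides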
[11] = optical density shifts of acrAB sulA E. coli – strain DRC41, OD650, 48 h, E. coli filamentation inducer project, primary screen (AID 1152); conditions: higher = more signal, called active from +8 up or from −8 down;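 further: E. coli MC1000 strain DRC41 lacking acrAB efflux pump and sulA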
[12] = probe aLefty1 binding on compound microarray – biochemical, small-molecule microarray, 635/667 nm fluorescence, primary screen (AID 1153); conditions: higher = more signal;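 further: score merges spot fluorescence with signal-to-noise ratio from the scanned slide images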
[13] = plasmodial surface anion channel blockers, osmotic lysis – cell-based, P. falciparum Indochina, OD700, 1 h, primary screen (AID 1154); conditions: P. falciparum Indochina infected RBC osmotic lysis, higher = more signal, called active from +8 up or from −8 down
[14] = plasmodial surface anion channel blockers, osmotic lysis – cell-based, P. falciparum Indochina, OD700, 2 h, primary screen (AID 1155);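 further: lysis reports solute entry through the parasite surface anion channel PSAC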; conditions: P. falciparum Indochina infected erythrocytes, higher = more signal, called active from +8 up or from −8 down
[15] = changes in parasitized red cell lysis, either direction – P. falciparum Indochina, OD700, 3 h, PSAC antagonist project, primary screen (AID 1156); conditions: P. falciparum-infected erythrocytes, osmotic lysis, higher = more signal, called active from +8 up or from −8 down
[16] = plasmodial surface anion channel blockers, osmotic lysis – cell-based, P. falciparum Indochina, OD700, 18 h, primary screen (AID 1157); conditions: P. falciparum Indochina infected erythrocytes, osmotic lysis OD700, 18 h; higher = more signal, called active from +8 up or from −8 down
[17] = S6 kinase pathway phospho-S6 level changes – cell-based, A549, cytoblot, luminescence, serum-stimulated, primary screen (AID 1158); conditions: 5 h, higher = more signal;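 further: serum-stimulated A549 lung adenocarcinoma cells; signal is phosphorylated S6 detected by cytoblot immunostaining with HRP secondary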
[18] = biological target: NADPH oxidase 2 (Homo sapiens) (UniProt P04839); assay: compounds shifting NOX2 Amplex Red fluorescence – cell-based, HEK293-NOX2, PMA-stimulated, NOX inhibitor project, primary screen (AID 1159); conditions: 45 min, higher = more signal, called active from +8 up or from −8 down; further: test concentration not given here
[19] = biological target: NADPH oxidase 4 (Homo sapiens) (UniProt Q9NPH5); assay: compounds shifting NOX4 Amplex Red fluorescence – cell-based, HEK293-NOX4, tetracycline-induced, NOX inhibitor project, primary screen (AID 1160); conditions: HEK293-NOX4, Amplex Red H2O2 fluorescence, 45 min; higher = more signal, called active from +8 up or from −8 down
[20] = biological target: NADPH oxidase 5 (Homo sapiens) (UniProt Q96PH1); assay: compounds shifting NOX5 Amplex Red fluorescence – cell-based, HEK293-NOX5, NOX inhibitor project, primary screen (AID 1161); conditions: HEK293-NOX5, ionomycin, 45 min, higher = more signal
Sequence of NADPH oxidase 5 (Homo sapiens) (Q96PH1 whole entry, looked up): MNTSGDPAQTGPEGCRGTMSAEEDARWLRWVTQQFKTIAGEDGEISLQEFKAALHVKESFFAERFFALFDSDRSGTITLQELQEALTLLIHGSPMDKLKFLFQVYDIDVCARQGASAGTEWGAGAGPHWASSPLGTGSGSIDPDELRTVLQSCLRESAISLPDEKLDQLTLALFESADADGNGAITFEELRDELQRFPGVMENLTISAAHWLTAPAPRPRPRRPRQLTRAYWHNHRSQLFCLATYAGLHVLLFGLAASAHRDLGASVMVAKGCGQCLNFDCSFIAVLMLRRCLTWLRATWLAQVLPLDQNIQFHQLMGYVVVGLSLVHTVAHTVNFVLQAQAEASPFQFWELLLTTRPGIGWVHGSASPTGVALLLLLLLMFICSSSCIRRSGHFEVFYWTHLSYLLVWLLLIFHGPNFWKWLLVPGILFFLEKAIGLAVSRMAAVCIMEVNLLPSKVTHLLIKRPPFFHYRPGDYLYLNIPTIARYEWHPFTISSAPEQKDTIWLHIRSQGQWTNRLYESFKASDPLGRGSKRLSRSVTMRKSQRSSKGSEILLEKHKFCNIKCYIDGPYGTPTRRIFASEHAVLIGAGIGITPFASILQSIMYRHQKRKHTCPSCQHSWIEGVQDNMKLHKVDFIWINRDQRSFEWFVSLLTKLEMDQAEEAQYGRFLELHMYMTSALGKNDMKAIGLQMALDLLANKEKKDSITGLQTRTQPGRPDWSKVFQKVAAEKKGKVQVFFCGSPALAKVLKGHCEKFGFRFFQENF

Sequence of NADPH oxidase 4 (Homo sapiens) (Q9NPH5 whole entry, looked up): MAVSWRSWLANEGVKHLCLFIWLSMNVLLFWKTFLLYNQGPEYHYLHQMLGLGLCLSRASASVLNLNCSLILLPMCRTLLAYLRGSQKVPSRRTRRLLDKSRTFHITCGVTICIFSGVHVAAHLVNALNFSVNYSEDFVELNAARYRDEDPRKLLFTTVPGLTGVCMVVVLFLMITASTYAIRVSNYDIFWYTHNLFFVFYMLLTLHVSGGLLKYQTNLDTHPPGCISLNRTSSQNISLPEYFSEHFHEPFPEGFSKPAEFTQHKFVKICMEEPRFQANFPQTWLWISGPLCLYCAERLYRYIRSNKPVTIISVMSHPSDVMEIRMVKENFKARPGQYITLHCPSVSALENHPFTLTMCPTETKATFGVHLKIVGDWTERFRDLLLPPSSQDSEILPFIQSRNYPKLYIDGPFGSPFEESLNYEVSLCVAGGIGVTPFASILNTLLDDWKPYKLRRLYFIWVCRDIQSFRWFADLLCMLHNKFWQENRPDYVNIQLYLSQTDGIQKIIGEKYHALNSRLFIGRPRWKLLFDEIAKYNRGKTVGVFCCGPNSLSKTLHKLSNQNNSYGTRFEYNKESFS
Sequence of Torsin-1A (Homo sapiens) (O14656 whole entry, looked up): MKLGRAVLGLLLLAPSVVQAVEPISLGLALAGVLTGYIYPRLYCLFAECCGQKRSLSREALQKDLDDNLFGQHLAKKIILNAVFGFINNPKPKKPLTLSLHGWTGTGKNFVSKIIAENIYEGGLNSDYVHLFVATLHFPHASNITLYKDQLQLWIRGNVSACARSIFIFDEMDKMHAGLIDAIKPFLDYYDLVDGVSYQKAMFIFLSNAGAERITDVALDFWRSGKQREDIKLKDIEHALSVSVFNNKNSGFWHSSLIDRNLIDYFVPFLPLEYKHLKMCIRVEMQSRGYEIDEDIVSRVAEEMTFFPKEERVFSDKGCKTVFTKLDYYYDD
Sequence of NADPH oxidase 2 (Homo sapiens) (P04839 whole entry, looked up): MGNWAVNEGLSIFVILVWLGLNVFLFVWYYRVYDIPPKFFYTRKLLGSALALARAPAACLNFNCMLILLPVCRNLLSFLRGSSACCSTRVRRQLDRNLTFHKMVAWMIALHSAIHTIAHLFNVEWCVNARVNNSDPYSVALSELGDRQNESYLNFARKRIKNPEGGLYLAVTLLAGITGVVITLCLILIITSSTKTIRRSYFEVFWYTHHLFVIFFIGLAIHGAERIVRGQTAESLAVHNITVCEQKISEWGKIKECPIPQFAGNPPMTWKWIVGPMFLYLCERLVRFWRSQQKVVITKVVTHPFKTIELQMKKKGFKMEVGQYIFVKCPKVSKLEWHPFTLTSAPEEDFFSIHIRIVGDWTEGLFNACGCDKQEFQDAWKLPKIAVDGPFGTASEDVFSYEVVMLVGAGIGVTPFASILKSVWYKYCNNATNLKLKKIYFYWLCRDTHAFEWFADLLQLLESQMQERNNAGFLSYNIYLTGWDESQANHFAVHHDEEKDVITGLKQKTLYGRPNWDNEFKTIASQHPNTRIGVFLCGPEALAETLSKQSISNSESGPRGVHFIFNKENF
Sequence of Streptavidin (Streptomyces avidinii) (P22629 whole entry, looked up): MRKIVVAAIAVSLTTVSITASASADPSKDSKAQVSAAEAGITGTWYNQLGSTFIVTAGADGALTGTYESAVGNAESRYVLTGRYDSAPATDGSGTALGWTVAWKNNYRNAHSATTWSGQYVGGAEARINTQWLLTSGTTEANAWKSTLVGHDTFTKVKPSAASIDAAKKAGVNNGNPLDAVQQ

## COC(=O)[C@@]1(Cc2ccc(F)cc2)[C@H]2c3cc(C(=O)N(C)C)n(CCc4ccc(O)c(O)c4)c3C[C@H]2CN1C(=O)c1ccccc1
[1]
  composite z-score: 0.643
[2]
  z-score: 0.395 (inactive)
[3]
  z-score: -0.0598 (inactive)
[4]
  z-score: 0.387 (inactive)
[5]
  z-score: 1.4 (inactive)
[6]
  composite z-score: 0.365
[7]
  composite z-score: 0.528
Torsin-1A (Homo sapiens) [8]
  composite z-score: 0.411
Torsin-1A (Homo sapiens) [9]
  composite z-score: 0.92
[10]
  composite z-score: -1.67
[11]
  z-score: -0.81 (inactive)
[12]
  composite z-score: 0.162
[13]
  z-score: 0.183 (inactive)
[14]
  z-score: 0.194 (inactive)
[15]
  z-score: 0.248 (inactive)
[16]
  z-score: 0.494 (inactive)
[17]
  z-score: 0.407
[18]
  z-score: -0.168 (inactive)
[19]
  z-score: -1.31 (inactive)
[20]
  z-score: -0.966

## COCCOC(=O)N1C(=O)[C@@]2(c3ccccc31)[C@H](c1ccc(O)cc1)N1[C@H](c3ccccc3)[C@H](c3ccccc3)OC(=O)[C@H]1[C@@H]2C(=O)N1CCCCCCC1
[1]
  composite z-score: 1.08
[2]
  z-score: -2.61 (inactive)
[3]
  z-score: -1.17 (inactive)
[4]
  z-score: 0.0816 (inactive)
[5]
  z-score: -0.0911 (inactive)
[6]
  composite z-score: 3.03
[7]
  composite z-score: 2.08
Torsin-1A (Homo sapiens) [8]
  composite z-score: 1.32
Torsin-1A (Homo sapiens) [9]
  composite z-score: 2.13
[10]
  composite z-score: 1.96
[11]
  z-score: -0.59 (inactive)
[12]
  composite z-score: 2.86
[13]
  z-score: -0.0501 (inactive)
[14]
  z-score: 0.619 (inactive)
[15]
  z-score: -0.363 (inactive)
[16]
  z-score: 0.14 (inactive)
[17]
  z-score: -0.43
[18]
  z-score: 0.54 (inactive)
[19]
  z-score: 0.898 (inactive)
[20]
  z-score: 1.32

## O=C1O[C@H](c2ccccc2)[C@H](c2ccccc2)N2[C@H]1[C@@H](C(=O)N1CCN(c3ncccn3)CC1)[C@]1(C(=O)Nc3ccc(C#CCCO)cc31)[C@H]2c1ccc(O)cc1
[1]
  composite z-score: 0.313
[2]
  z-score: -0.522 (inactive)
[3]
  z-score: -0.218 (inactive)
[4]
  z-score: 0.0653 (inactive)
[5]
  z-score: 0.253 (inactive)
[6]
  composite z-score: 1.05
[7]
  composite z-score: 0.0111
Torsin-1A (Homo sapiens) [8]
  composite z-score: 0.161
Torsin-1A (Homo sapiens) [9]
  composite z-score: 0.0065
[10]
  composite z-score: 0.429
[11]
  z-score: -0.951 (inactive)
[12]
  composite z-score: 0.208
[13]
  z-score: 1.28 (inactive)
[14]
  z-score: 0.436 (inactive)
[15]
  z-score: 1.2 (inactive)
[16]
  z-score: 0.0991 (inactive)
[17]
  z-score: 0.201
[18]
  z-score: 0.84 (inactive)
[19]
  z-score: 0.722 (inactive)
[20]
  z-score: 1.41

## CCN(CC)c1ccc(N2CC=CC34O[C@@H]5C=CCCOC(=O)C5[C@H]3C(=O)N(C(C)CO)[C@@H]4C2=O)cc1 (stereo not given in full)
[1]
  composite z-score: -0.188
[2]
  z-score: 0.0396 (inactive)
[3]
  z-score: 1.25 (inactive)
[4]
  z-score: 1.01 (inactive)
[5]
  z-score: -0.0386 (inactive)
[6]
  composite z-score: -0.638
[7]
  composite z-score: 0.166
Torsin-1A (Homo sapiens) [8]
  composite z-score: 0.0632
Torsin-1A (Homo sapiens) [9]
  composite z-score: -0.194
[10]
  composite z-score: 1.53
[11]
  z-score: -0.627 (inactive)
[12]
  composite z-score: 0.138
[13]
  z-score: 3.66 (inactive)
[14]
  z-score: 0.493 (inactive)
[15]
  z-score: 0.988 (inactive)
[16]
  z-score: 0.353 (inactive)
[17]
  z-score: -0.465
[18]
  z-score: -0.748 (inactive)
[19]
  z-score: 0.447 (inactive)
[20]
  z-score: 0.772

## COc1ccc([Si](C)(C)[C@@H]2[C@@H](CC(=O)N(CCO)Cc3ccccc3)O[C@]3(C(=O)N(Cc4ccc(N5C(=O)c6cccc7cccc5c67)cc4)c4ccccc43)[C@H]2C)cc1
[1]
  composite z-score: 0.0547
[2]
  z-score: -4.28 (inactive)
[3]
  z-score: -0.298 (inactive)
[4]
  z-score: 0.12 (inactive)
[5]
  z-score: -0.204 (inactive)
[6]
  composite z-score: 0.22
[7]
  composite z-score: -0.0112
Torsin-1A (Homo sapiens) [8]
  composite z-score: 0.37
Torsin-1A (Homo sapiens) [9]
  composite z-score: 0.0705
[10]
  composite z-score: 1.8
[11]
  z-score: -0.414 (inactive)
[12]
  composite z-score: 0.004
[13]
  z-score: 7.3 (inactive)
[14]
  z-score: 2.33 (inactive)
[15]
  z-score: 0.296 (inactive)
[16]
  z-score: 1.14 (inactive)
[17]
  z-score: 0.487
[18]
  z-score: 1.28 (inactive)
[19]
  z-score: -0.496 (inactive)
[20]
  z-score: 2.72

## CC(C)OC(=O)CC(=O)CC(O)c1cccc([N+](=O)[O-])c1 (stereo not given)
[1]
  composite z-score: 0.457
[2]
  z-score: -3.92 (inactive)
[3]
  z-score: -2.34 (inactive)
[4]
  z-score: -0.676 (inactive)
[5]
  z-score: -0.185 (inactive)
[6]
  composite z-score: 1.14
[7]
  composite z-score: -0.0221
Torsin-1A (Homo sapiens) [8]
  composite z-score: -0.324
Torsin-1A (Homo sapiens) [9]
  composite z-score: 2.75
[10]
  composite z-score: -0.352
[11]
  z-score: 1.27 (inactive)
[12]
  composite z-score: 0.318
[13]
  z-score: 3.27 (inactive)
[14]
  z-score: 0.79 (inactive)
[15]
  z-score: -1.39 (inactive)
[16]
  z-score: -0.295 (inactive)
[17]
  z-score: 2.1
[18]
  z-score: -0.068 (inactive)
[19]
  z-score: 0.147 (inactive)
[20]
  z-score: 0.435

## COCCCNC(=O)[C@@]1(Sc2ccc(C)cc2)CC(=O)N(Cc2ccccc2C(F)(F)F)[C@@H]1c1ccc(CO)cc1I
[1]
  composite z-score: -0.249
[2]
  z-score: -0.818 (inactive)
[3]
  z-score: 0.86 (inactive)
[4]
  z-score: -0.0888 (inactive)
[5]
  z-score: 0.421 (inactive)
[6]
  composite z-score: -0.503
[7]
  composite z-score: -0.111
Torsin-1A (Homo sapiens) [8]
  composite z-score: -1.5
Torsin-1A (Homo sapiens) [9]
  composite z-score: -0.642
[10]
  composite z-score: -1.02
[11]
  z-score: 0.0516 (inactive)
[12]
  composite z-score: 0.112
[13]
  z-score: 2.06 (inactive)
[14]
  z-score: 0.786 (inactive)
[15]
  z-score: 0.385 (inactive)
[16]
  z-score: 0.377 (inactive)
[17]
  z-score: -0.248
[18]
  z-score: 0.843 (inactive)
[19]
  z-score: -1.01 (inactive)
[20]
  z-score: 2.49

## COCCOC(=O)N1C(=O)[C@@]2(c3cc(C#CCCO)ccc31)[C@H](c1ccccc1OCCO)N1[C@H](c3ccccc3)[C@H](c3ccccc3)OC(=O)[C@H]1[C@@H]2C(N)=O
[1]
  composite z-score: 0.536
[2]
  z-score: -4.33 (inactive)
[3]
  z-score: -0.441 (inactive)
[4]
  z-score: 0.0653 (inactive)
[5]
  z-score: 18.6 (active)
[6]
  composite z-score: 0.508
[7]
  composite z-score: -0.226
Torsin-1A (Homo sapiens) [8]
  composite z-score: -0.0615
Torsin-1A (Homo sapiens) [9]
  composite z-score: 0.172
[10]
  composite z-score: 1.97
[11]
  z-score: 1.46 (inactive)
[12]
  composite z-score: -0.278
[13]
  z-score: 20.3 (active)
[14]
  z-score: 4.04 (inactive)
[15]
  z-score: 0.633 (inactive)
[16]
  z-score: 0.934 (inactive)
[17]
  z-score: 0.868
[18]
  z-score: 1.81 (inactive)
[19]
  z-score: 0.552 (inactive)
[20]
  z-score: -0.302
